± gives the standard deviation of the averaged measurements.
Columns and labels:
DLD1 [1] = test: cell viability (CellTiter-Glo) relative to plate median (fraction of plate median); higher = more viable cells; conditions: 10 µM, treatment time 24 h
Procedure, shortened: (§1)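 Each value averages two independent replicates in which the well signal was normalised to the plate median (webcellHTS2, additive, without log transformation). The signal was firefly luciferase or CellTiterGlo luminescence, read on parallel plates with a Tecan F500. The cells were colorectal cancer lines with stable lentiviral TCF/Wnt firefly luciferase reporters in 384-well plates, dosed 24 h after seeding with kinase inhibitor library compounds at a final 10 µM for 24 h.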

HCT116 [2] = test: as above; conditions: 10 µM; treatment time 24 h; reporter: TCF4/Wnt
Procedure, shortened: as §1

SW480 [3] = test: as above; conditions: 10 µM; treatment time 24 h; reporter: 7TFP
Procedure, shortened: as §1

DLD1 [4] = test: TCF/Wnt firefly luciferase reporter signal relative to plate median (fraction of plate median); higher = higher Wnt reporter signal; conditions: 10 µM, treatment time 24 h
Procedure, shortened: as §1

HCT116 [5] = test: as above; conditions: 10 µM; treatment time 24 h; reporter: TCF4/Wnt
Procedure, shortened: as §1

SW480 [6] = test: as above; conditions: 10 µM; treatment time 24 h; reporter: 7TFP
Procedure, shortened: as §1

Row | Compound | cell viability (DLD1 [1]; reporter: 7TFP) | cell viability (DLD1 [1]; reporter: TCF4/Wnt) | cell viability (HCT116 [2]) | cell viability (SW480 [3]) | TCF/Wnt firefly luciferase reporter signal (DLD1 [4]; reporter: 7TFP) | TCF/Wnt firefly luciferase reporter signal (DLD1 [4]; reporter: TCF4/Wnt) | TCF/Wnt firefly luciferase reporter signal (HCT116 [5]) | TCF/Wnt firefly luciferase reporter signal (SW480 [6])
1 | CC[C@H](CO)Nc1nc(NCc2ccccc2)c2ncn(C(C)C)c2n1 [Roscovitine (Seliciclib, CYC202)] | 0.852 ± 0.065 | 0.922 ± 0.0099 | 0.923 ± 0.12 | 0.833 ± 0.039 | 1.14 ± 0.35 | 1.46 ± 0.23 | 1.34 ± 0.43 | 1.02 ± 0.028
2 | Cn1cnc(N)c2ncnc1-2 [3-Methyladenine] | 1.07 ± 0.078 | 1.11 ± 0.12 | 1.13 ± 0.014 | 0.867 ± 0.1 | 1.17 ± 0.13 | 1.12 ± 0.11 | 1.03 ± 0.066 | 0.733 ± 0.24
3 | Cc1cnc(Nc2ccc(OCCN3CCCC3)cc2)nc1Nc1cccc(S(=O)(=O)NC(C)(C)C)c1 | 1.07 ± 0.064 | 1.14 ± 0.16 | 1.14 | 0.871 ± 0.04 | 1.2 ± 0.26 | 1.14 ± 0.18 | 1.31 ± 0.22 | 1.06 ± 0.078
4 | Cc1c(NC(=O)OC[C@@H]2COCCN2)cn2ncnc(Nc3ccc4c(cnn4Cc4cccc(F)c4)c3)c12 | 1.04 | 0.97 ± 0.17 | 1.13 ± 0.22 | 1.01 ± 0.092 | 1.27 ± 0.099 | 1.32 ± 0.2 | 1.01 ± 0.036 | 1.3 ± 0.078
5 | Cc1[nH]c(/C=C2\C(=O)Nc3ccc(S(=O)(=O)N(C)c4cccc(Cl)c4)cc32)c(C)c1C(=O)N1CCN(C)CC1 | 1.13 | 1.04 ± 0.066 | 1.09 ± 0.13 | 1.06 ± 0.11 | 0.858 ± 0.37 | 0.954 ± 0.14 | 0.756 ± 0.098 | 0.964 ± 0.065
6 | Nc1nc(N)c2nc(-c3cccc(O)c3)cnc2n1 | 1.09 ± 0.014 | 1.08 ± 0.021 | 0.97 ± 0.018 | 1.04 ± 0.064 | 1.4 ± 0.26 | 1.15 ± 0.085 | 1.33 ± 0.31 | 1.34 ± 0.042
7 | C=CC(=O)Nc1cc2c(Nc3ccc(F)c(Cl)c3)ncnc2cc1OCCCN1CCOCC1 [CI-1033 (Canertinib)] | 0.868 ± 0.016 | 0.854 ± 0.068 | 0.968 ± 0.059 | 1.03 ± 0.035 | 0.353 ± 0.013 | 0.601 ± 0.096 | 1 ± 0.19 | 0.771 ± 0.32
8 | Cc1ccc(C(=O)Nc2ccc(CN3CCN(C)CC3)c(C(F)(F)F)c2)cc1C#Cc1cnc2cccnn12 | 0.835 ± 0.055 | 0.8 ± 0.0099 | 0.631 ± 0.14 | 1.01 ± 0.16 | 0.285 ± 0.064 | 0.466 ± 0.0028 | 0.292 ± 0.12 | 0.668 ± 0.098
9 | CCCCCCCCCCCCc1ccc(S(=O)(=O)Nc2nncs2)cc1 | 1.03 ± 0.05 | 0.966 ± 0.037 | 1.16 ± 0.035 | 0.91 ± 0.016 | 0.981 ± 0.041 | 1.14 ± 0.18 | 1.21 ± 0.16 | 0.959 ± 0.12
10 | Nc1nc(Nc2ccc(S(N)(=O)=O)cc2)nn1C(=O)c1c(F)cccc1F | 1.01 ± 0.14 | 1.05 ± 0.076 | 0.71 ± 0.11 | 1.24 ± 0.071 | 0.811 ± 0.057 | 1.59 ± 0.69 | 0.284 ± 0.018 | 1.09 ± 0.13

Source: the supplement of paper PMC6522484
